{
  "source": "the antibiotic and cytotoxicity screens of Wong et al. (2023)",
  "note": "Out of some 39,000 compounds screened, about 1,500 (3.8%) were called active. The sample as a whole holds a higher share of actives than the screen did.",
  "data": [
    {"tested_on": "HSkMC (human skeletal muscle cells)", "experiment": "cytotoxicity call (relative viability < 0.9)", "details": "10 µM", "values": [
      {"compound": "C[C@@H]1CN([C@@H](C)CO)C(=O)c2cc(NS(=O)(=O)c3cccs3)ccc2O[C@@H](C)CCCCO[C@@H]1CN(C)Cc1ccc2c(c1)OCO2", "cytotoxicity call": "inactive"},
      {"compound": "COc1ccc(NC(=O)N(C)C[C@@H]2OCc3cnnn3CCCC(=O)N([C@H](C)CO)C[C@@H]2C)c(OC)c1", "cytotoxicity call": "inactive"},
      {"compound": "Cc1nnc(=O)[nH]c1NNc1ccccc1", "cytotoxicity call": "inactive"},
      {"compound": "O=C(C[C@H]1CC[C@H]2[C@@H](COC[C@@H](O)CN2S(=O)(=O)c2ccc(Cl)cc2)O1)N[C@H]1CCN(Cc2ccccc2)C1", "cytotoxicity call": "inactive"},
      {"compound": "COc1ccc(O)cn1", "cytotoxicity call": "inactive"},
      {"compound": "C[C@H](CO)N1C[C@H](C)[C@H](CN(C)C(=O)Nc2ccc3c(c2)OCO3)Oc2ccc(NC(=O)Nc3ccc(C(F)(F)F)cc3)cc2C1=O", "cytotoxicity call": "inactive"},
      {"compound": "c1ccc(-c2cccs2)cc1", "cytotoxicity call": "inactive"},
      {"compound": "C[C@@H]1CCCCO[C@@H](CN(C)C(=O)CCC(F)(F)F)[C@@H](C)CN([C@@H](C)CO)C(=O)c2cc(NC(=O)Cc3ccccc3)ccc2O1", "cytotoxicity call": "inactive"},
      {"compound": "Cn1nc(Cn2ccnc2)c2c1CN(CCO)C2", "cytotoxicity call": "inactive"},
      {"compound": "C[C@@H]1CN([C@H](C)CO)C(=O)c2cccc(NC(=O)Nc3ccc(C(F)(F)F)cc3)c2O[C@H]1CN(C)Cc1ccccc1", "cytotoxicity call": "inactive"},
      {"compound": "COC(=O)CSc1nc(=O)c(C)n[nH]1", "cytotoxicity call": "inactive"},
      {"compound": "C[C@@H]1CN([C@H](C)CO)S(=O)(=O)c2ccc(-c3ccncc3)cc2O[C@@H]1CN(C)S(=O)(=O)c1ccccc1F", "cytotoxicity call": "inactive"},
      {"compound": "C[C@H](CO)N1C[C@H](C)[C@@H](CN(C)S(=O)(=O)c2ccccc2F)Oc2cc(-c3ccncc3)ccc2S1(=O)=O", "cytotoxicity call": "inactive"},
      {"compound": "C[C@H]1CN([C@@H](C)CO)S(=O)(=O)c2ccc(C#CC(C)(C)O)cc2O[C@H]1CN(C)C(=O)C1CCCCC1", "cytotoxicity call": "inactive"},
      {"compound": "COc1ccc(NC(=O)Nc2ccc3c(c2)CC(=O)N([C@H](C)CO)C[C@H](C)[C@@H](CN(C)Cc2ccc(Cl)c(Cl)c2)O3)cc1", "cytotoxicity call": "inactive"},
      {"compound": "C=CC(=O)Nc1cccc(Nc2nc(Nc3ccc(NC4CN(CCF)C4)cc3OC)ncc2C(F)(F)F)c1", "cytotoxicity call": "active"},
      {"compound": "C[C@H](CO)N1C[C@H](C)[C@@H](CN(C)Cc2ccc(Cl)c(Cl)c2)Oc2ccc(NC(=O)Cc3cn(C)c4ccccc34)cc2C1=O", "cytotoxicity call": "inactive"},
      {"compound": "C[C@H](CO)N1C[C@H](C)[C@@H](CN(C)Cc2ccc(Oc3ccccc3)cc2)Oc2ccc(NS(=O)(=O)c3ccc(F)cc3)cc2CC1=O", "cytotoxicity call": "inactive"},
      {"compound": "C[C@@H]1CN([C@H](C)CO)C(=O)Cc2cc(NC(=O)Nc3ccc(F)cc3)ccc2O[C@@H]1CN(C)Cc1ccc(Oc2ccccc2)cc1", "cytotoxicity call": "active"},
      {"compound": "CN(C)CCCNC(=O)C[C@@H]1CC[C@H](NS(=O)(=O)c2ccccc2)[C@@H](CO)O1", "cytotoxicity call": "inactive"},
      {"compound": "C[C@@H]1CN([C@@H](C)CO)C(=O)c2cc(NC(=O)Nc3ccc(F)cc3)ccc2O[C@@H]1CN(C)Cc1ccc(Cl)c(Cl)c1", "cytotoxicity call": "active"},
      {"compound": "COCC#Cc1cnc2c(c1)C(=O)N([C@@H](C)CO)C[C@H](C)[C@@H](CN(C)C(=O)CN1CCOCC1)O2", "cytotoxicity call": "inactive"},
      {"compound": "C[C@H](CO)N1C[C@H](C)[C@H](CN(C)C(=O)c2ccncc2)OCCCC[C@H](C)Oc2ccc(NS(=O)(=O)c3cn(C)cn3)cc2C1=O", "cytotoxicity call": "inactive"},
      {"compound": "Cc1ccc(S(=O)(=O)Nc2ccc3c(c2)C(=O)N([C@@H](C)CO)C[C@H](C)[C@H](CN(C)C(=O)Nc2ccccc2)OCCCC[C@@H](C)O3)cc1", "cytotoxicity call": "inactive"},
      {"compound": "N[C@H]1CCCN(c2ncccn2)C1", "cytotoxicity call": "inactive"},
      {"compound": "COc1ccc(S(=O)(=O)Nc2ccc3c(c2)CC(=O)N([C@@H](C)CO)C[C@@H](C)[C@@H](CN(C)Cc2ccc(Oc4ccccc4)cc2)O3)cc1", "cytotoxicity call": "inactive"},
      {"compound": "C[C@@H]1CCCCO[C@H](CN(C)C(=O)CCC(F)(F)F)[C@H](C)CN([C@@H](C)CO)C(=O)c2cc(NS(=O)(=O)c3cccs3)ccc2O1", "cytotoxicity call": "inactive"},
      {"compound": "C[C@H](CO)N1C[C@H](C)[C@H](CN(C)C(=O)Nc2ccc(F)cc2)Oc2ccc(NC(=O)Nc3ccc(C(F)(F)F)cc3)cc2C1=O", "cytotoxicity call": "inactive"},
      {"compound": "[N-]=[N+]=N[C@]1(CO)O[C@@H](n2ccc(N)nc2=O)[C@H](O)[C@@H]1O", "cytotoxicity call": "inactive"},
      {"compound": "C[C@H]1CN([C@@H](C)CO)C(=O)Cc2cc(NS(=O)(=O)c3ccccc3)ccc2O[C@H]1CN(C)Cc1ccc(-c2ccccc2)cc1", "cytotoxicity call": "active"},
      {"compound": "C[C@H](CO)N1C[C@H](C)[C@@H](CN(C)Cc2ccc(Cl)c(Cl)c2)Oc2ccc(NC(=O)NC3CCCCC3)cc2C1=O", "cytotoxicity call": "inactive"},
      {"compound": "C[C@H](CO)N1C[C@H](C)[C@@H](CN(C)Cc2ccc(Cl)c(Cl)c2)Oc2ccc(NS(=O)(=O)c3ccc(Cl)cc3)cc2CC1=O", "cytotoxicity call": "inactive"},
      {"compound": "C[C@H]1CN([C@@H](C)CO)C(=O)Cc2cc(NS(=O)(=O)c3cccs3)ccc2O[C@@H]1CN(C)Cc1ccc(Cl)c(Cl)c1", "cytotoxicity call": "inactive"},
      {"compound": "C[C@@H]1CN([C@@H](C)CO)C(=O)c2c(c3ccccc3n2C)-c2ccccc2CO[C@@H]1CN(C)S(=O)(=O)c1ccc(C(F)(F)F)cc1", "cytotoxicity call": "inactive"},
      {"compound": "C[C@H]1CN([C@@H](C)CO)C(=O)c2cccc(NC(=O)Nc3ccc(F)cc3)c2O[C@@H]1CN(C)Cc1ccc(C(F)(F)F)cc1", "cytotoxicity call": "active"},
      {"compound": "C[C@@H]1CN([C@H](C)CO)C(=O)c2cccc(NC(=O)Nc3ccc(C(F)(F)F)cc3)c2O[C@@H]1CN(C)C(=O)Nc1ccc2c(c1)OCO2", "cytotoxicity call": "inactive"},
      {"compound": "O=c1/c(=C/c2cccc(Cl)c2)c2cccc3cccc1c32", "cytotoxicity call": "inactive"},
      {"compound": "CCCNC(=O)Cc1nnc[nH]1", "cytotoxicity call": "inactive"},
      {"compound": "CCCC#Cc1ccc2c(c1)O[C@@H](CN(C)Cc1ccc3c(c1)OCO3)[C@@H](C)CN([C@@H](C)CO)S2(=O)=O", "cytotoxicity call": "inactive"}
    ]}
  ]
}
